± gives the standard deviation of the averaged measurements. In all, about 25,000 sequences were measured (“ln(normalized median fluorescence intensity)”: median about 8.9, highest 2% from about 10 on). Shown is part of a subset that was picked to be rich in the highest values.
Test system: PfAP2-LT AP2 domain (GST-tagged)
Assay: gcPBM binding intensity (ln(normalized median fluorescence intensity)); higher = stronger DNA binding
Summary of the method: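 In this array assay, P. falciparum DNA-binding domains with a GST tag, expressed in E. coli, were applied for 1 h to primer-extended double-stranded 36-bp intergenic genomic probes and negative controls on an Agilent 4 × 180k array. Bound protein was visualised with Alexa488 anti-GST antibody at 488 nm. Binding intensity is the highest Masliner-normalised natural-log median intensity across replicate spots of either probe orientation.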

Sequence | gcPBM binding intensity (ln)
AATTTTTTATATGTCACACATTTATTATTATTATTA [CACACA_site4198] | 8.83 ± 0.48
ATACATCAAGGACACACACACACACCCACACCCACA [CACACA_site8013] | 10.4 ± 0.27
ATATAAATAATATAAATACACACTAAAAAAAATATA [CACACA_site542] | 8.88 ± 0.44
TATACATATATATATATATATAGATATATTCACGTG [XGTACX_negctrl_site265] | 9.31 ± 0.21
AATAATAAACACAATCAAATAAAATATGAAATATAA [GTGCAC_negctrl_site307] | 8.84 ± 0.49
TATATAAATAGACACACACACATATAAATATAAATA [CACACA_site6503] | 9.69 ± 0.32
CACTAAAAGAAACACACACACACACCCATATATATA [CACACA_site4151] | 10.2 ± 0.23
ATAAAATAAAACAACACACACGAATGTATAAATATA [CACACA_site4643] | 9.53 ± 0.36
TACCAATAAATGAAGGTGCGTGCTTGCCTTTGCTAT | 8.95 ± 0.31
AAAACAGACAAACACACACACACATATATATATATA [CACACA_site3393] | 10.37 ± 0.071
AAAGGTTTATCTGATACACACATAAGTGATCAGGTT [CACACA_site6233] | 8.83 ± 0.33
CAATCAAATAGACACACACACACCTAAACATAAAAG [CACACA_site7322] | 10.2 ± 0.4
AGTATACATATATATACACACACACCGATATATATA [CACACA_site8357] | 9.74 ± 0.23
CATTAAACCGTGGGAGCACACACACCCACCCACCCA [CACACA_site8000] | 9.57 ± 0.2
ATGTATAATATTTTCACACACAAGAAAAAAGAAAAG [CACACA_site3591] | 9.27 ± 0.36
GATATAAACGTATATGTACATATATATATATATATA [GTGCAC_negctrl_site186] | 10.1 ± 0.38
ATTTGGCAGAAACACACACACACACCCACCCACATA [CACACA_site589] | 10.2 ± 0.35
ATACTAAAGAAACACACACACATATATATATAGAAT [CACACA_site100] | 9.94 ± 0.28
ACATATTATATATGTGTGCACATATATATATATTTA [GTGCAC_site9591] | 9.7 ± 0.33
AAATTGAATTAGTTAACACACAACTTTTATTTCATA [CACACA_site2840] | 8.74 ± 0.4
AAAAAAAAAAAACACACACACACATACACATACATA [CACACA_site2858] | 10.1 ± 0.22
ATTCTACACAGACATACACACATATATATATATATA [CACACA_site5826] | 9.835 ± 0.078
AAAAAAAACACGCGCACACACACACCCACAGACACA [CACACA_site5253] | 10.2 ± 0.14

Sequence | gcPBM binding intensity (ln)
AAAAAAGCAATATGATGTACATTTACTTTGTGAAAG [XGTACX_site4450] | 8.73 ± 0.46
TGTACAAATATGTACACACACACATATATATATATA [CACACA_site584] | 9.88 ± 0.085
CACTAAAATAAACACACACACACACCGATATATATA [CACACA_site9379] | 9.96 ± 0.014
AAAAAAAAAAGACACACACACACACGCATATACATA [CACACA_site7289] | 10.18 ± 0.05
AAAAAAAACAGACACACACACAAATACATACACAAA [CACACA_site705] | 9.72 ± 0.31
TACACAAATATATACATACACACATATATACGCATA [CACACA_site394] | 9.27 ± 0.3
AGGACACATATATGCAAAAAAAAAAAAAAAAAAAAA [TGCATGCA_negctrl_site427] | 8.41 ± 0.59
AATCATGCTCCGGAAAGTACATAAATAAATAAATAA [XGTACX_site1690] | 8.85 ± 0.56
AAAAAAAAAACATACACACACATATATATATATATG [CACACA_site1586] | 9.46 ± 0.3
ACATCAAGCAGACACACACACACACGCACACGCACA [CACACA_site6309] | 10.4 ± 0.17
TGGGAGCACAGACACACACACACACCCATATATATA [CACACA_site335] | 9.98 ± 0.36
TACATATATAAAAAAACACACACATATATATATATA [CACACA_site8315] | 9.665 ± 0.021
TATAATATTCTATATGCATGTACACCATTCTTTATT [TGCATGCA_site688] | 9.15 ± 0.45
AATATCAATGATGTTACATGCAAGAGAATCCACAAA [TGCATGCA_site678] | 8.96 ± 0.42
ACCCATAAAAAGGATACACACACACCCACCCATATA [CACACA_site8205] | 10.3 ± 0.29
CGCATACACGGACACACACACACATATATATATATA [CACACA_site4520] | 10.23 ± 0.071
TACACAGACGGACACACACACACACTAGAAAAAAAA [CACACA_site4435] | 10.1 ± 0.59
AAAAAATTCATATATACACACACGCACATATATATA [CACACA_site4226] | 9.53 ± 0.13
ACTTTTTTTTTGTGTGTGCACTCGATTATATACATA [GTGCAC_site9846] | 9.57 ± 0.46
TTAAACTTGAAACACACACACACACCCATATAAAAA [CACACA_site758] | 10.1 ± 0.064
TACATATATATAAATACACACACACCCACCTTATAA [CACACA_site9346] | 9.88 ± 0.15
AACACGCGCAGACACACACACACACGCACATATATA [CACACA_site7104] | 10.3 ± 0.28
TAAAAAAATTCATGCACACGAAATAAAAAGCACCTT [CACACA_site4667] | 9.21 ± 0.3

Sequence | gcPBM binding intensity (ln)
TATATATATATAATGTGTACACAAATATATATTATA [XGTACX_site8786] | 8.8 ± 0.37
CACCATGATACATACACACAGACATATACGCATTCA [CACACA_site1008] | 9.46 ± 0.18
CATATAATTATATATCGTACATATTAATATAATTAC [XGTACX_site401] | 8.68 ± 0.38
AAAAACAACACAGATAAATTAACACACACACACATA [XGTACX_negctrl_site588] | 10.1 ± 0.12
CACAAACAGACAAACACACACACACGGACATACATA [CACACA_site6350] | 10.1 ± 0.11
GGCATACACAGACACACACACACACCCACATATATA [CACACA_site591] | 10.2 ± 0.28
TTTGAATACTGAATGGTGCAAATTGTTCTCCCCATG | 8.67 ± 0.57
CATATAAAAGGACACACACACACATATAAATATGTA [CACACA_site6568] | 9.88 ± 0.3
AAAAAATTAGATTATGCACACACACTAATAAATAAT [CACACA_site8604] | 9.38 ± 0.32
CATAAAAATGAACATACACACATATATATATATATA [CACACA_site2498] | 9.8 ± 0.17
CAAATGTAGAAAATGTGTACATAAAAAAAAAAAAAA [XGTACX_site8276] | 8.87 ± 0.47
AAATCGTGCACGGACACATGCAGTAGCCGAGAATTA [TGCATGCA_site733] | 9.12 ± 0.38
AATAAATATATAAATACACACAAACATACAGATATA [CACACA_site6088] | 9.37 ± 0.35
TTAAATAGCTGTAATTGTACAAATAAATACATAAAT [XGTACX_site3097] | 8.82 ± 0.38
AAGGATATAACATACACACACACACCCATATATATA [CACACA_site4142] | 10.08 ± 0.099
TATATAAATAGACACACACACACATATAAATAAATA [CACACA_site7855] | 10 ± 0.34
GGTCATCATCGGTATTGTACAAAAATGTGAAAATTA [XGTACX_site639] | 8.73 ± 0.48
ATCAAGCACCAACACACACACACACCCCCACCCACA [CACACA_site370] | 10.6 ± 0.11
ATAATTAACAAATACACACACACACCCCCACAAAAA [CACACA_site518] | 10.5 ± 0.26
ACTATATTTCTATAATGTACAAAAATAAATCATATG [XGTACX_site3337] | 8.64 ± 0.39
TAAAAGTTTTTATACATACACACCTATAAATTAAGT [CACACA_site2446] | 8.72 ± 0.36
TATTTTTTTAATAACTGTACTTTTTTGTCAAATGGA [XGTACX_site4179] | 8.32 ± 0.49
AAAAAAAACAAACACACACACAAATATTTATATATT [CACACA_site436] | 9.63 ± 0.22

Sequence | gcPBM binding intensity (ln)
AACATATAAAAATATGCACACACAGGAATACAAACA [CACACA_site8127] | 9.89 ± 0.45
AAAGAAGGGAAACACACACACACACCCACAAAAAAA [CACACA_site3766] | 10.18 ± 0.099
CCAACATGCCCACGCACACACAAAAAAAGCATGCAT [CACACA_site4217] | 9.51 ± 0.4
TAAAAAAAAAAAAAAACACACATATAAATATATATA [CACACA_site1243] | 8.56 ± 0.52
AATATAAAAAAAAAAAAAAAAAAAAAAAAAAAGACA [CACACA_negctrl_site983] | 8.66 ± 0.5
ATATATATATATAATGCACACATTATAAATTATGTA [CACACA_site5802] | 9.02 ± 0.31
TATATATATATATATATATATATATATGTGTATGTA [TGCATGCA_negctrl_site255] | 10.2 ± 0.26
AAAAAAAAAAAACATACACACACACTAATATTTATA [CACACA_site8038] | 9.6 ± 0.23
ATAAGTGTATAAAAATGTACGTGTATAAAAATATGT [XGTACX_site8235] | 9.06 ± 0.43
TTGGCATACAGACACACACACACACCCCCACATATA [CACACA_site590] | 10.09 ± 0.085
AAAAATATTTTGGTTTGTACATATATTTTTACAATA [XGTACX_site8691] | 8.61 ± 0.34
AAAAAAAAATTAAAAACACACATATAAATAAATATA [CACACA_site6845] | 8.76 ± 0.54
TTTCCCCCATATAATGAACACACACCCTCCTCATAA [CACACA_site8110] | 9.84 ± 0.41
AATATAAATAAAAACACACACAATGGTACCTATATA [CACACA_site7688] | 9.3 ± 0.39
CCATAAAAAGGATACACACACACACGCACATATATA [CACACA_site6550] | 9.92 ± 0.11
TTTAATCATATGTTATATAATAAGCCCCCCCCCCAA [CACACA_negctrl_site486] | 10.2 ± 0.17
GCTATAAATACAGACGCACACATATACATACAGATA [CACACA_site5778] | 9.33 ± 0.42
CATATACATATATGTAGTACGTGTTCTTCTATATGA [XGTACX_site8344] | 8.84 ± 0.44
TTATAATATTCATAAGGTACAGTTTATATATGTTAT [XGTACX_site8442] | 8.68 ± 0.4
AATACACCCAGACACACACACAAAAAAAAAAAAAAA [CACACA_site513] | 9.53 ± 0.61
CACATATATACACATACACACACACCCATACACCCA [CACACA_site8505] | 10.1 ± 0.25
TACAGACAGAAATGCACACACATATTTATATTTATA [CACACA_site7139] | 9.35 ± 0.3
CATAAATACATACATACACACATATATATATATATA [CACACA_site2106] | 9.88 ± 0.085

From the supplement of paper PMC11417369
